Measurements as given in PubChem BioAssay AID1851 (National Center for Advancing Translational Sciences (NCATS), 2009).
“And” between values parts separate entries of the source, which are not always exact repeats. Equal values may be shown once. The whole screen tested about 16,000 compounds, of which about 5,800 (36%) were called active. Roughly 23% stayed inconclusive and do not appear here. The call rests on the fitted dose curve; in most records, active means well fitted curve in the direction sought with a large enough effect; inconclusive means small, poorly fitted or top-dose-only effect, or effect the other way; inactive means no such curve, though single readings can be large or run the other way. Some of the results follow. More than one record can exist for a structure, and the calls need not agree.

Target: Cytochrome P450 2C19 (Homo sapiens) (UniProt P33261)
Sequence (P33261 whole entry, looked up): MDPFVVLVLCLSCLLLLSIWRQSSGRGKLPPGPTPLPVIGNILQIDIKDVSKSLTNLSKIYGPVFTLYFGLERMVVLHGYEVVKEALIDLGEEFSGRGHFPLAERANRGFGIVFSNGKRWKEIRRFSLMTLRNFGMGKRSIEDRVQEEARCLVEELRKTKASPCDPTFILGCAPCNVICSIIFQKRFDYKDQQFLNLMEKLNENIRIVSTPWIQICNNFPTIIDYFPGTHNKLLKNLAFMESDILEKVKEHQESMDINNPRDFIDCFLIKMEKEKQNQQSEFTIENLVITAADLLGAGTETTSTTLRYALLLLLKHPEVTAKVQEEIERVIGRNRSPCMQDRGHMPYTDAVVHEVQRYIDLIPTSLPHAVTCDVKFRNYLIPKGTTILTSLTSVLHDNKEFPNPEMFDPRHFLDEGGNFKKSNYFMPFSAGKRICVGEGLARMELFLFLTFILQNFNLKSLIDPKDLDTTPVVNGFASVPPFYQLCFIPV
Experiment: Cytochrome panel assay with activity outcomes
Settings: recombinant CYP, pro-luciferin dealkylation, luminescence, p450-cyp2c19; series mostly up to 57.1 µM; activity, negative = inhibition: at the top concentration
Experimental: The P450 gene superfamily is involved in the metabolism and clearance of xenobiotics. This assay used various human CYP P450 isozymes to measure the dealkylation of various pro-luciferin substrates to luciferin. The luciferin is then measured by luminescence after the addition of a luciferase detection reagent. Pro-luciferin substrate concentration in the assay was equal to its KM for its CYP P450 isozyme. Inhibitors and some substrates limit the production of luciferin, and decrease measured luminescence.
NCGC Assay Protocol Summary:
1, Reagent, 2 uL, Isozyme and Pro-Luciferin
2, Library compounds, 23 nl, 40 uM to 0.24 nM dilution series
3, Controls, 23 nl, Isozyme specific inhibitor
4, Reagent, 2 uL, NADPH regeneration solution
5, Incubation time, 60 min, Isozyme specific temperature
6, Reagent, 4ul, Detection reagent
7, Incubation time, 20 min, Isozyme specific temperature
8, Detection, 1 sec, ViewLux luminescent read
The luciferase-based P450-GloTM Screening Systems were obtained from Promega (Madison, WI) for CYP 1A2 (V9770), CYP 2C9 (V9790), CYP2 C19 (V9880), CYP 2D6 (V9890), and CYP 3A4 Luciferin-PPXE (V9910) and were adapted for 1,536-well microplates and an automated protocol. The control compounds furafylline for 1A2 (F124), sulfaphenazole for CYP 2C9 (S0758), ketoconazole for CYP 2C19 (K1003), quinidine for 2D6 (Q3625), and ketoconazole for 3A4 (K1003) were purchased from Sigma Aldrich (St. Louis, MO). Recombinant P450 enzymes were obtained from baculovirus constructs expressed in insect cells (BD/Gentest).
Medium-binding white solid Kalypsys plates used. Mixtures kept on ice. 1A2: 10 nM 1A2, 100 uM Luc-ME, 100 mM KPO4; 2C9: 10 nM 2C9, 100 uM Luc-H, 25 mM KPO4; 2C19: 5 nM 2C19, 10 uM Luc-H EGE, 50 mM KPO4; 2D6: 5 nM 2D6, 30 uM Luc-ME EGE, 100 mM KPO4; 3A4: 10 nM, 25 uM Luc-PPXE. All amounts are reflected in their final concentration, working concentration is 2x.
NADPH regeneration solution: 1.3 mM NADP+, 3.3 mM glucose-6-phosphate, 3.3 mM MgCl2, 0.4 U/mL glucose-6-phosphate dehydrogenase for all isozymes, 200 mM KPO4 for 3A4. Mixture prepared at RT but kept on ice during automated run.
RT incubation in auxilliary plate hotel for 1A2, 2D6, and 3A4; 37C for 2C9 and 2C19.
Keywords: P450, CYP1A2, CYP2C19, CYP2C9, CYP2D6, CYP3A4, Luciferase, MLSMR, MLSCN, NIH Roadmap, qHTS, NCGC
On the % scale 0 is the no-effect control and ±100 the full control effect.

Row | SMILES | activity, negative = inhibition | AC50
1 | O=c1ccc2[nH]cc(C3=CCNCC3)c2[nH]1 |  | 0.126 µM (active)
2 | CN1CC[C@@]2(CCCN(C(=O)c3ccco3)C2)C1 | 7.21% (inactive) | 
3 | Nc1nnnn1CCO | 28.1% [at 11.4 µM] (inactive) | 
4 | C[C@@H]1[C@@H]2Cc3ccc(O)cc3[C@@]1(C)CCN2CC1CC1 | 14.6% (inactive) | 
5 | COc1ccccc1CC1C(=O)C2CCN1CC2 (configuration not stated) | -29.3% (inactive) | 
6 | N[C@H](CCCP(=O)(O)O)C(=O)O | -8.91% (inactive) | 
7 | COC(=O)c1cc2c(cn1)[nH]c1ccccc12 |  | 3.98 µM (active)
8 | CC[N+](CC)(CCNC(=O)C(=O)NCC[N+](CC)(CC)Cc1ccccc1Cl)Cc1ccccc1Cl | 15.6% (inactive) | 
9 | Cc1nc(-c2ccc(-c3ccc(C(=O)N4CCc5cc6c(cc54)C4(CCN(C)CC4)CO6)cc3)c(C)c2)no1 |  | inactive and 3.98 µM (active)
10 | CCOc1ccc(C2C(C#N)=C(N)Oc3c2c(=O)oc2ccccc32)cc1 (configuration not stated) |  | 5.62 µM (active)
11 | COCC(=O)N1CCC2(CCCN(Cc3ccncc3)C2)CC1 | -34.1% (inactive) | 
12 | CN1CCN(C(=O)O[C@@H]2c3nccnc3C(=O)N2c2ccc(Cl)cn2)CC1 |  | 15.8 µM (active)
13 | CC1=C2C(=O)[C@@H]3[C@@H](CC=C4C[C@@H](O)CC[C@@]43C)[C@H]2CC[C@@]12O[C@H]1C[C@H](C)CN[C@H]1[C@@H]2C | 15.9% [at 11.4 µM] (inactive) | 
14 | CC(C)NP(=O)(NC(C)C)OP(=O)(NC(C)C)NC(C)C | -22.2% (inactive) | 
15 | C/C=C1\C[N@@+]2(C)CC[C@@]34C(=C(C=O)[C@H]1C[C@H]32)Nc1ccccc14 | 4.17% [at 25.6 µM] (inactive) | 
16 | O=c1cc(-c2ccc(O)c(O)c2)oc2cc(O)cc(O)c12 | -40.2% [at 25.6 µM] (inactive) | 
17 | CN1CCN(c2ncc3ncc(=O)n(C)c3n2)CC1 | -10.5% (inactive) | 
18 | CN1C[C@H](C(=O)N[C@@]2(C)O[C@@]3(O)[C@H]4CCCN4C(=O)[C@@H](Cc4ccccc4)N3C2=O)C=C2c3cccc4[nH]cc(c34)C[C@@H]21 | 13.1% [at 11.4 µM] (inactive) | 
19 | N#Cc1ccc(CN2CC[C@@]3(CCCNC3)C2)cc1 | -3.29% (inactive) | 
20 | N#C/C(=C\c1ccc(O)c(O)c1)C(N)=S |  | inactive and 25.1 µM (active)
21 | O=C(O)[C@@H](O)[C@@H](O)[C@@H]1[O][Sb][O][C@@H]1CO | 21.2% [at 11.4 µM] (inactive) | 
22 | CC1(C)N(O)C(c2ccc(C(=O)O)cc2)=[N+]([O-])C1(C)C | 17.1% (inactive) | 
23 | O=C(Oc1ccc(S(=O)(=O)F)cc1F)c1ccccc1Cl | 11.2% [at 11.4 µM] (inactive) | 
24 | Oc1ccc2c3c1O[C@H]1c4[nH]c5ccccc5c4C[C@]4(O)[C@H](C2)N(CC2CC2)CC[C@@]314 |  | 10 µM (active)

Row | SMILES | activity, negative = inhibition | AC50
25 | O=c1[nH]oc2c1CCNC2 |  | inactive
26 | CN1C(=O)C(=Cc2ccc(N3CCCCCC3)o2)C(=O)N(C)C1=S |  | 2.24 µM (active)
27 | Cc1cc(C)nc(NC2=NCCS2)n1 | -7.47% (inactive) | 
28 | Oc1ccc2c3c1O[C@H]1c4c(c5ccccc5n4Cc4ccccc4)C[C@]4(O)[C@H](C2)N(CC2CC2)CC[C@@]314 | -17.4% (inactive) | 
29 | CC[N+](CC)(CCCNC1=CC(=O)C(NCCC[N+](CC)(CC)Cc2ccccc2)=CC1=O)Cc1ccccc1 | -21.1% (inactive) | 
30 | C[N+]1(C)CCO[C@@](O)(c2ccc(-c3ccc([C@]4(O)C[N+](C)(C)CCO4)cc3)cc2)C1 | -4.09% (inactive) | 
31 | CCCCn1c(O)c(C(CC)=NCc2ccc(F)cc2)c(=O)[nH]c1=O |  | 7.08 µM (active)
32 | O=C(O)C[C@H]1NCc2cc3ccccc3nc21 | 22.2% [at 11.4 µM] (inactive) | 
33 | O=C(O)Cc1cnc[nH]1 |  | inactive
34 | N#Cc1ccc(CN2CC[C@@]3(CCCN(C(=O)Oc4ccccc4)C3)C2)cc1 | -34.6% (inactive) | 
35 | C[N+]1(C)CCN(c2ccccc2)CC1 | 32% (inactive) | 
36 | CCOC(=O)Cn1cc(C(=O)c2ccccc2F)c2ccccc21 |  | 3.55 µM (active)
37 | COc1cc2c(cc1OC)[C@H](C)NCC2 | -21.2% [at 25.6 µM] (inactive) | 
38 | CC(C)(c1ccc(OC[C@@H]2CO2)cc1)c1ccc(OC[C@H]2CO2)cc1 | 21.1% (inactive) | 
39 | N#Cc1ccc(CN2CCCC3(CCN(C(=O)Oc4ccccc4)CC3)C2)cc1 | 22.4% (inactive) | 
40 | CC[C@]1(c2cccc(O)c2)CCCCN(C)C1 | 16.1% [at 25.6 µM] (inactive) | 
41 | CC[C@@]1(O)C(=O)OCc2c1cc1n(c2=O)Cc2cc3c(NC(=O)CN)cccc3nc2-1 | 11.8% [at 11.4 µM] (inactive) | 
42 | CN1[C@@H](CC(=O)c2ccccc2)CCC[C@@H]1C[C@@H](O)c1ccccc1 | 1.66% [at 25.6 µM] (inactive) | 
43 | CCN(CC)c1ccc(/C=C2/C(=O)NC(=O)N(CC3CCCO3)C2=O)cc1 (configuration not stated) |  | 7.08 µM (active)
44 | CC(C)Oc1cccnc1N(C)C1CCN(Cc2ccccc2)CC1 | -43% (inactive) | 
45 | NC(=O)CN1C[C@@H](O)CC1=O |  | inactive
46 | c1ccc(N2CCC3(CCNCC3)CC2)cc1 | -25.2% (inactive) | 
47 | CN1[C@@H]2CC[C@H]1CC(O[C@@H](c1ccccc1)c1ccccc1N)C2 (some centres not stated) | 19.3% (inactive) | 
